Screening data as filed in PubChem BioAssay.
G9a block = qHTS Assay for Inhibitors of Histone Lysine Methyltransferase G9a. Histone-lysine N-methyltransferase EHMT2 (Homo sapiens), Q96KQ7. G9a H3K9 monomethylation, AlphaScreen, 2 h. Potency, µM (top dose mostly 102 µM), for inactives: at the highest dose activity, negative = inhibition, usual class: inhibitors. 350,000 tested, 8.8% active; note: % is set by controls: 0 for no effect and ±100 for the full control effect; nearly all actives have a fitted effect of over 75% in size
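AlphaScreen read-out: biotin-H3K9 peptide (500 nM) methylation by 20 nM enzyme with 20 uM SAM, 2 h at room temperature after 15 min compound preincubation; anti-monomethyl H3K9 antibody plus donor/acceptor beads, 10 min dark.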
BAZ2B inh = qHTS Assay for Inhibitors of BAZ2B; Bromodomain adjacent to zinc finger domain protein 2B (Homo sapiens), Q9UIF8; AlphaScreen BAZ2B-H3K14Ac peptide displacement; Potency, µM (series often up to 114 µM), for the others: top-dose activity change, negative = inhibition, most hits filed as inhibitors; 360,000 tested, 4.4% active; AID 504333, 2011; note: % is set by controls: 0 for no effect and ±100 for the full control effect; nearly all actives have a fitted effect of over 60% in size
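Complex of BAZ2B and biotin-H3K14Ac (50 nM apiece) forms over 30 min at RT, then faces library compounds up to 110 uM for another 30 min; AlphaScreen beads added, 20 min dark incubation, luminescence read.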
12-LOX inh = Primary qHTS assay for inhibitors of human arachidonate 12S-lipoxygenase (ALOX12): Round 2 | purified 12hLO, xylenol orange hydroperoxide absorbance | Potency, µM (series often up to 108 µM), for inactives: top-dose activity change, negative = inhibition, most hits filed as inhibitors | 580,000 tested, 1.1% active | AID 1671190, 2021; note: % is set by controls: 0 for no effect and ±100 for the full control effect
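Hydroperoxide product was detected by ferrous iron/xylenol orange as the 573 to 405 nm absorbance ratio. Arachidonic acid at 40 uM (final) was turned over for 30 min at room temperature by 150 nM human 12hLO, pH 7.0 Hepes buffer, after 15 min compound preincubation.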
JMJD2A Tudor inh = qHTS Assay for Inhibitors of JMJD2A-Tudor Domain. Lysine-specific demethylase 4A (Homo sapiens), O75164. AlphaScreen JMJD2A-Tudor / H3K4me3 peptide binding. Potency, µM (doses to about 114 µM), for the others: top-dose activity change, negative = inhibition, most hits filed as inhibitors. 390,000 tested, 4.4% active; note: % is set by controls: 0 for no effect and ±100 for the full control effect; nearly all actives have a fitted effect of over 50% in size
Target sequence (O75164 whole entry, looked up, the tested form may be a part): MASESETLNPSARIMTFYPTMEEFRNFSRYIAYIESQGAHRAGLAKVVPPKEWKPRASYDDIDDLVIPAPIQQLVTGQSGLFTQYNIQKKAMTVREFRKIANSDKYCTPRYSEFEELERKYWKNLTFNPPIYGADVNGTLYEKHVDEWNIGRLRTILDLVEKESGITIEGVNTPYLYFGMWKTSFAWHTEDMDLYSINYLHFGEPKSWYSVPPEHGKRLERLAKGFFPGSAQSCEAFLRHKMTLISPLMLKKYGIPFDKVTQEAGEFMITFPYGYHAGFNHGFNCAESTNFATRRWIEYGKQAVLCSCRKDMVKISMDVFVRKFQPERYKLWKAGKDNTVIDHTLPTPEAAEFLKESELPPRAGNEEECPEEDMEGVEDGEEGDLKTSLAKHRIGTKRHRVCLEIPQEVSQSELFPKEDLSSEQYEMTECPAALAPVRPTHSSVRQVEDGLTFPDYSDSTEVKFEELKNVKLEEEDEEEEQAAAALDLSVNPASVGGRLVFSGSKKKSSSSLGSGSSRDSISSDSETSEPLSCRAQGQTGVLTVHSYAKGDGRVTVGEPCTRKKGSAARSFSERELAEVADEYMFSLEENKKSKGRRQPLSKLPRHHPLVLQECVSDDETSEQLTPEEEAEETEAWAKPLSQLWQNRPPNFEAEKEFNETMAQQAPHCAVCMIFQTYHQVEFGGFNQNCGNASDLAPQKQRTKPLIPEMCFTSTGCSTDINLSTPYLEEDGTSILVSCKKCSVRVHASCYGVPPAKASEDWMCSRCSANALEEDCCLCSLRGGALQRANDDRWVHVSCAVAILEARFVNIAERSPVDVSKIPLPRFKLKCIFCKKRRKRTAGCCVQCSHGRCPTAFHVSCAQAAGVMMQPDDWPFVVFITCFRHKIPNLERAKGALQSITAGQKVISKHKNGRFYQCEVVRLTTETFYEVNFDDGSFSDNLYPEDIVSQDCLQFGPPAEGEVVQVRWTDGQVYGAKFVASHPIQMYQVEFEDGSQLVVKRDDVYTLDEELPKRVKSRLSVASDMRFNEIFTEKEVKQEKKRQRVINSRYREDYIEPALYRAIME
HP1b binding inh = HTS for Inhibitors of HP1-beta Chromodomain Interactions with Methylated Histone Tails. Chromobox protein homolog 1 (Homo sapiens), P83916. AlphaScreen HP1-beta / biotin-H3K9me3 peptide binding. Potency, µM (titrated, usually from 114 µM), inactives show at the highest dose activity change, negative = inhibition, most hits filed as inhibitors. 390,000 tested, 0.56% active. AID 540317, 2011; note: nearly all actives have a fitted effect of over 70% in size
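Compound inhibition of the preformed complex between 50 nM HP1-beta and 50 nM biotinylated H3K9me3 peptide was read by AlphaScreen. Buffer was PBS pH 7.4 with 0.01% Tween-20. Incubations ran 30 min at room temperature, with 10 ug/mL donor/acceptor beads.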
Sfp inh = qHTS Assay for Inhibitors of Bacillus subtilis Sfp phosphopantetheinyl transferase (PPTase); 4'-phosphopantetheinyl transferase ffp (Bacillus subtilis), Q9F4F7; Biochemical Sfp PPTase activity, qHTS; Potency, µM, for inactives: largest response in the series, negative = inhibition, actives largely listed as inhibitors; 310,000 tested, 3.5% active;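 note: the enzyme is Sfp with the accession as filed and its product quenches rhodamine fluorescence; 0% = enzyme reaction without inhibitor and -100% = no enzyme wells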
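Buffer: 50 mM Hepes-Na pH 7.6, 10 mM MgCl2, 0.01% Nonidet P-40, 0.01% BSA. Enzyme 15 nM, pre-exposed to compound 15 min; substrates then added and fluorescence change tracked over 30 min.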
Numbers without * were called inactive; ? = inconclusive; . = not tested or not shown; ! = not active in a repeat; [ ] = dose if it differs, or a comment. The list is not random: actives were taken first. Their share in the collection is about 8.7%. Calls come from the whole dose curve; as a rule, active = well fitted curve in the direction sought with a large enough effect; inconclusive = small, poorly fitted or top-dose-only effect, or another doubt; inactive = no such curve, though single readings can be large; an effect the other way counts as inactive or inconclusive. Potency is the fitted concentration of half-maximal effect.

SMILES	G9a block	BAZ2B inh	12-LOX inh	JMJD2A Tudor inh	HP1b binding inh	Sfp inh
CCn1c2ccccc2c2cc(CN3CCN(Cc4ccccc4Cl)CC3)ccc21	3.55µM*	50.1µM*	?	7.08µM*	?	.
C#CCNC(=O)c1nc(C(C)(C)C)c2ccccn12	.	.	36.1%[176 µM]	.	.	.
COc1ccc([C@H]2N[C@]3(CCCN(Cc4cccn4C)C3=O)[C@H]3C(=O)N(Cc4ccccc4)C(=O)[C@@H]23)cc1	.	.	-26.7%	.	.	.
O=C(CSCCc1ccccn1)Nc1ccccn1	56.2µM*	-2.3%	?	-7.6%	51.0%	-9.4%
COc1cc(Cl)c(C)cc1NCC(=O)Nc1cccc(S(=O)(=O)N2CCCC2)c1	11.2µM*	?	484.6%	?	-17.8%	.
COc1cc(/C=C2/SC(=S)N(CC(=O)O)C2=O)ccc1OC(=O)c1cccs1	50.1µM*	?	?	?	?	?
COC(=O)c1c(C)oc2ccc(N(C(=O)c3ccncc3)S(=O)(=O)c3cc(C)c(C)cc3C)cc12	10µM*	-25.9%	-26.2%	-30.8%	12.3%	.
Clc1ccc(OCCn2ccnc2)c(Cl)c1	?	50.1µM*	-19.9%	3.55µM*	?	-12.9%
CCOC(=O)c1ccc(CNC(=O)N2CCC3(CC2)CC(OCC)CCO3)cc1 (configuration not stated)	.	.	60.4%	.	.	.
CCn1c(SC(=O)NC2CCCCC2)nnc1-c1cccs1	?	4.2%	?	4.47µM*	22.4µM*	-7.3%
O=C(NNc1nc2ccccc2nc1C(F)(F)F)c1ccccc1	84.1%[59 µM]	?	0.0%	-27.9%	17.7%	19.8%
COc1cc(-c2nc(C)c(C(C)=O)n2O)ccc1OCC(=O)Nc1ccc(F)cc1	-11.3%[59 µM]	?	-16.4%	-21.6%	8.9%	5.7%
Cn1c(CNC(=O)c2ccccc2)nnc1SCC(=O)Nc1nccs1	-0.5%	-12.0%	?	11.2µM*	-11.7%	5.9%
C=CCOc1ccccc1CN1CCCN(C)CC1	8.91µM*	70.8µM*	-8.0%	10µM*	?	-28.9%
CC(=O)OCOC(=O)CN(CC(=O)OCOC(C)=O)c1ccccc1OCCOc1ccccc1N(CC(=O)OCOC(C)=O)CC(=O)OCOC(C)=O	2.2%[59 µM]	.	11.4%[57.4 µM]	.	.	89.1µM*
O=C1Nc2ccccc2CC12CCN(Cc1ccc(OC(F)(F)F)cc1)CC2	.	.	35.0%	.	.	.
Cc1ccc(NCc2ccc(Cl)nc2)c(NCc2ccc(Cl)nc2)c1	35.5µM*	35.5µM*	?	-31.9%	-0.7%	7.2%
Cc1cccc(CN2CCN(CC(=O)O)C2=O)c1	?	-10.8%	22.1%	3.8%	32.1%	89.1µM*
CC(=O)c1c(C)c(C)cc(C)c1C	.	.	36.3%	.	.	.
C[C@H](c1ccccc1)N1C[C@@H](COCc2ccccc2)Oc2cc(N3CCC[C@@H]3CO)ccc2S1(=O)=O	.	.	-5.1%	.	.	.
CCN(CC)c1nc(N)c2c(N)n(-c3ccccc3C)c(=S)c(C#N)c2c1C#N	-48.5%[2.33 µM]	-31.5%	0.0%	39.8µM*	?	?
COc1ccc2[nH]c3c(c2c1)CCN(C)C31CCN(C(=O)c2ccccc2F)CC1	.	.	19.8%	.	.	.
CCCNc1c(NC(=O)NCc2cccc(OC)c2)c(=O)oc2ccccc12	.	.	1.8%	.	.	.
CC(C)CN(CC(C)C)C(=O)CC1C(=O)NCCN1Cc1cccs1 (configuration not stated)	.	.	43.7%	.	.	.
COc1ccc2c(c1)/C(=C/c1cc(OC)c(OC)c(OC)c1)C(=O)N2	.	.	-1.6%	-22.9%	11.2%	.
SMILES	G9a block	BAZ2B inh	12-LOX inh	JMJD2A Tudor inh	HP1b binding inh	Sfp inh
O=C(NC1CCN(C(=O)N2CC3CC(C2)[C@H]2CCCC(=O)N2C3)CC1)c1ccccn1 (some centres not stated)	.	.	18.4%	.	.	.
CCOC(=O)c1ccc(N=NN(C)C)cc1	-0.3%[12.7 µM]	-32.2%	?	-11.4%	36.8%	10.5%
NNc1nc(C(F)(F)F)nc2ccccc12	31.6µM*	2.1%	35.3%	5.8%	23.4%	50.1µM*
CN1CCSc2ccc(C(=O)NCc3ccccc3F)cc21	11.2µM*	9.5%	?	-19.6%	-12.8%	-28.7%
O=[N+]([O-])c1cccc2ccc(/C=C/c3ccc(OC(F)F)cc3)nc12	.	.	-2.8%	.	.	.
Cc1c(N2C(=O)/C(=C\C3CC=CCC3)SC2=S)c(=O)n(-c2ccccc2)n1C (configuration not stated)	?	-30.8%	?	-20.3%	-24.0%	50.1µM*
Cc1nc(C)c(-c2ccc(SCC(=O)Nc3cccc(F)c3)nn2)s1	22.4µM*	-16.0%	-1.5%	?	38.1%	-2.1%
CCc1ccc(NC(=O)CCNC(=O)Cn2cnc3ccccc3c2=O)cc1	5.5%	1.5%	?	50.1µM*!	10.0%	16.3%
Nc1cc(C(F)(F)F)ccc1Nc1ccccc1	-50.6%	50.1µM*	?	-23.2%	-15.3%	6.6%
CCOC(=O)N/N=C/c1cc(C)n(-c2cccc3ccccc23)c1C	4.47µM*	?	1.4%	-42.2%	?	1.1%
COCc1noc([C@@H]2CC(F)(F)CN2C(=O)c2occc2C)n1	.	.	-16.6%	.	.	.
O=C1N=C(N2CCCC2C(=O)O)S/C1=C\c1ccco1 (configuration not stated)	25.1µM*	79.4µM*	-20.9%	?	?	-26.4%
CC(NC(=O)c1ccc(F)cc1Br)c1ccc(F)cc1 (configuration not stated)	.	.	5.6%	.	.	.
CC(C)N(CCNC(=O)CCc1ncc(-c2ccc(Cl)cc2)o1)C(C)C	.	.	19.3%	.	.	.
COc1ccc(CNc2nc3ccccc3n2CCN2CCCCC2)c(OC)c1	?	?	?	-20.1%	10.8%	?
CC(=O)C1=C(c2ccccc2)NC(=O)NC1c1ccc(O)c(O)c1 (configuration not stated)	.	?	?	12.6µM*	-16.5%	44.7µM*
COc1cc(CNc2nc3ccccc3n2C)cc(OC)c1OC	17.7%[59 µM]	4.4%	9.2%	-9.2%	10.1%	6.0%
CCOC(=O)c1c(NC(=O)c2cc(-c3cccc(O)c3)on2)sc(C(C)=O)c1C	?	?	7.0%[57.4 µM]	-35.2%	64.4%	-3.7%
